# Test results from the supplement of paper PMC3898565.
# ± gives the uncertainty stated by the source.
# Test system: U87
# Assay: cell viability relative to vehicle control; higher = less growth inhibition (less active)
# Settings: 10 µM; 72 h
# 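Also: viable cell number estimated from Alamar Blue fluorescence read at 560/90, part of a single-dose primary screen of an FDA-approved drug library.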
row,SMILES,cell viability [%]
1,CN1C(=O)CC[C@H]1c1cccnc1 [(-)-Cotinine],94.6 ± 10
2,CC(C)(C)NCC(O)c1ccc(O)c(CO)c1 (centres undefined),98.8 ± 8.3
3,CCC(=O)O[C@]1(C(=O)SCF)[C@H](C)C[C@H]2[C@@H]3C[C@H](F)C4=CC(=O)C=C[C@]4(C)[C@@]3(F)[C@@H](O)C[C@@]21C,105 ± 2.2
4,Cc1ccnc2c1NC(=O)c1cccnc1N2C1CC1 [Viramune],107 ± 3.4
5,CCN1CCC[C@H]1CNC(=O)c1c(O)c(Cl)cc(Cl)c1OC [Raclopride],99.9 ± 6.5
6,Cc1c(O)c(=O)ccn1C,102 ± 5.2
7,Nc1c2c(nc3ccccc13)CCCC2,110 ± 18
8,Nc1ncnc2c1ncn2[C@@H]1O[C@H](CO)C[C@@H]1O [3'-deoxydenosine],100.2 ± 0.64
9,OCCOCCN1CCN(C2=Nc3ccccc3Sc3ccccc32)CC1,99.6 ± 2.8
10,O=C1c2c(O)cc(O)cc2O[C@H](c2ccc(O)c(O)c2)[C@H]1O (racemic),85.3 ± 2.2
11,"OC[C@H]1O[C@@H](n2cnc3c(N[C@H]4CCC[C@@H]4O)ncnc32)[C@@H](O)C1O (stereo partly drawn) [Adenosine, N-(2-hydroxycyclopentyl)-, (1S-trans)- [CAS]]",110.8 ± 0.42
12,O=C(CCCN1CCC(O)(c2ccc(Cl)cc2)CC1)c1ccc(F)cc1 [Haloperidol],107.5 ± 0.44
13,C[C@]12CC[C@@H]3c4ccc(O)cc4CC[C@H]3[C@@H]1CC[C@@H]2O,97.2 ± 2.4
14,CS(=O)(=O)c1ccc(-c2cc(Br)sc2-c2ccc(F)cc2)cc1,107.7 ± 0.82
15,CCC1=C[C@H]2CN(C1)Cc1c([nH]c3ccccc13)[C@@](C(=O)OC)(c1cc3c(cc1OC)N(C)[C@H]1[C@@](O)(C(=O)OC)[C@H](OC(C)=O)[C@]4(CC)C=CCN5CC[C@]31[C@@H]54)C2 [Vinorelbine Bitatrate],18 ± 5
16,CCOc1cc(CC(=O)N[C@@H](CC(C)C)c2ccccc2N2CCCCC2)ccc1C(=O)O,105 ± 1.5
17,Cc1c(OCC(F)(F)F)ccnc1C[S+]([O-])c1nc2ccccc2[nH]1 (centres undefined),104.7 ± 0.78
18,CCOC(=O)OC(C)OC1=C(C(=O)Nc2ccccn2)N(C)S(=O)(=O)c2ccccc21 (centres undefined),107 ± 1.1
19,CN(C)CC[C@@H](c1ccc(Cl)cc1)c1ccccn1,104 ± 1.6
20,Cc1cccc(C)c1NC(=O)C(C)N (centres undefined),104 ± 2.3

row,SMILES,cell viability [%]
1,O=C(NCCN1CCOCC1)c1ccc(Cl)cc1 [4-Chloro-N-(2-morpholin-4-yl-ethyl)-benzamide],80.9 ± 3.8
2,CC(C)(C#N)c1cc(Cn2cncn2)cc(C(C)(C)C#N)c1,109 ± 1.3
3,CCCN[C@H]1CCc2nc(N)sc2C1 [Pramipexole],92.5 ± 8.8
4,CC(=O)OCC(CCn1cnc2cnc(N)nc21)COC(C)=O,104.2 ± 0.4
5,N[C@@H](C(=O)N[C@@H]1C(=O)N2C(C(=O)O)=C(Cl)CS[C@H]12)c1ccccc1,104 ± 1.2
6,NC(=O)N1c2ccccc2CC(=O)c2ccccc21 [Trileptal],102 ± 2.4
7,Cc1c2oc3c(C)ccc(C(=O)N[C@@H]4C(=O)N[C@H](C(C)C)C(=O)N5CCC[C@H]5C(=O)N(C)CC(=O)N(C)[C@@H](C(C)C)C(=O)O[C@@H]4C)c3nc-2c(C(=O)N[C@@H]2C(=O)N[C@H](C(C)C)C(=O)N3CCC[C@H]3C(=O)N(C)CC(=O)N(C)[C@@H](C(C)C)C(=O)O[C@@H]2C)c(N)c1=O,16.2 ± 2.6
8,CCOC(=O)[C@H](CCc1ccccc1)N[C@@H](C)C(=O)N1[C@H](C(=O)O)C[C@@H]2CCC[C@@H]21,101 ± 1.5
9,C[C@@H](O)[C@H]1C(=O)N2C(C(=O)O)=C(S[C@@H]3CN[C@H](C(=O)N(C)C)C3)[C@H](C)[C@H]12,106.4 ± 0.79
10,C[C@]12C=CC(=O)C=C1CC[C@@H]1[C@@H]2[C@@H](O)C[C@@]2(C)[C@H]1CC[C@]2(O)C(=O)COC(=O)CCC(=O)O,104 ± 0.49
11,COc1cc(/C=C/c2ccc(O)cc2)cc(OC)c1,100.4 ± 0.43
12,Cc1sc(N)c(C(=O)c2cccc(C(F)(F)F)c2)c1C,109 ± 1.8
13,CC(C)C[C@H](NC(=O)[C@@H](COC(C)(C)C)NC(=O)[C@H](Cc1ccc(O)cc1)NC(=O)[C@H](CO)NC(=O)[C@H](Cc1c[nH]c2ccccc12)NC(=O)[C@H](Cc1cnc[nH]1)NC(=O)[C@@H]1CCC(=O)N1)C(=O)N[C@@H](CCCNC(=N)N)C(=O)N1CCC[C@H]1C(=O)NNC(N)=O,101.1 ± 0.58
14,COc1ccc(C(=O)NCc2ccc(OCCN(C)C)cc2)cc1OC,95.8 ± 3.2
15,Nc1nc(O)c2ncn(CCC(CO)CO)c2n1,103 ± 2.2
16,C[C@]12C[C@H](O)[C@H]3[C@@H](CCC4=CC(=O)CC[C@@]43C)[C@@H]1CC[C@@H]2C(=O)CO,105 ± 1.5
17,Cc1cn([C@H]2C=C[C@@H](CO)O2)c(=O)[nH]c1=O,105 ± 3
18,C[C@H]1COc2c(N3CCN(C)CC3)c(F)cc3c(=O)c(C(=O)O)cn1c23,102.8 ± 0.96
19,CCCCN1CCCC1CNC(=O)c1cc(C#N)c2ccccc2c1OC (centres undefined) [Nafadotride],102 ± 1.5
